Bioassay records deposited in PubChem BioAssay by several laboratories.
697 NFkB inh: inhibitors of the PMA/ionomycin-induced NF-kB reporter in 697 B cells; 697 B-cell NF-kB luciferase reporter, 16 h; inhibition, % at 4 µM; hit rate 0.33% among 330,000; AID 435022; in the data active = inhibition above about 35%
Jurkat NFkB inh: inhibitors of the PMA/ionomycin-induced NF-kB reporter in Jurkat cells; AID 435003; inhibition, % at 4 µM; PMA/ionomycin-induced NF-kB luciferase reporter, luminescence; hit rate 0.53% among 330,000; in the data active = inhibition above about 50%
A1 inh: inhibitors of the anti-apoptotic protein A1, read as caspase activation; MEF A1-2A-BIM cells, Caspase-Glo 3/7 luminescence, 3 h; percent of clofoctol response, vehicle zero; caspase activation, % (concentration not given with the values); hit rate 0.066% among 330,000; AID 2462;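 active = over half of replicate activation scores above 10%, or exactly half above 10 with the replicate mean above 10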
NTR1 ag: agonists of human neurotensin receptor NTR1 | NTR1-U2OS beta-arrestin-GFP spot imaging, agonist mode | P30989 | activation, % at 20 µM | hit rate 0.17% among 330,000;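 active = activation at or above 40% of the spot to cytoplasm intensity ratio, with at least 20 cells analyzed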;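 also: 0% = DMSO without peptide and 100% = 100 nM NTR1 peptide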
Mdm2 MdmX PPI: inhibitors of human Mdm2/MdmX interaction; inhibition, % at 8 µM; O15151+Q00987; SaOS-2 split-luciferase Mdm2/MdmX complementation, luminescence; hit rate 3% among 330,000;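 active = inhibition of at least 50% at 8 µM in the primary screen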
Target sequence (O15151 whole entry, looked up): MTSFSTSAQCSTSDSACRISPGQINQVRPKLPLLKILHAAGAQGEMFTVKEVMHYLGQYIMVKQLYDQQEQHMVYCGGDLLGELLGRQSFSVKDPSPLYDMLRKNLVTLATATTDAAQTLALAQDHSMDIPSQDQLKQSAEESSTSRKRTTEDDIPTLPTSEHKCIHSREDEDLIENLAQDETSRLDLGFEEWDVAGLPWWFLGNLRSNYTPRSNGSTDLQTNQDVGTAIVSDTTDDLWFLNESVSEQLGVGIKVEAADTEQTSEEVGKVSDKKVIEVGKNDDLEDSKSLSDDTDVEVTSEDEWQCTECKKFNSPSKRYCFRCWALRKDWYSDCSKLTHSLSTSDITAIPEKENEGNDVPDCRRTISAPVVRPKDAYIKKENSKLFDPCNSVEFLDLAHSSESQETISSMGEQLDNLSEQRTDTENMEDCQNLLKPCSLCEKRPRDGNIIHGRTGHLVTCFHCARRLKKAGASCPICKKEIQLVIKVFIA
Target sequence (Q00987 whole entry, looked up): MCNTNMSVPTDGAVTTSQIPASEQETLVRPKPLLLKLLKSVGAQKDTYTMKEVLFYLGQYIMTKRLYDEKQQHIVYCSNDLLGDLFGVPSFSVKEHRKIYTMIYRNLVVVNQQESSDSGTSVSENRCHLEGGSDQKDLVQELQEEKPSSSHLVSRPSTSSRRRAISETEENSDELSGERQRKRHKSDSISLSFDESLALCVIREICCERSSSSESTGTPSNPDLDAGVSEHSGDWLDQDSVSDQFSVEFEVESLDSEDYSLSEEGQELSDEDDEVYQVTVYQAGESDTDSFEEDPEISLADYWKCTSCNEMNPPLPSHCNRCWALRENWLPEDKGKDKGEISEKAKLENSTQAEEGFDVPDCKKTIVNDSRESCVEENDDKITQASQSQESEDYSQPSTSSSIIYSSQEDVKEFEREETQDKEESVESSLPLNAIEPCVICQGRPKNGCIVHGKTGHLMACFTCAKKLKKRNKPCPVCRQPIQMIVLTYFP
Beta apoptosis: blocks beta cell apoptosis. AID 435005. hit rate 0.8% among 300,000. protection from apoptosis, % (test concentration not listed). INS-1E cytokine-induced death, ATP luminescence, 48 h; percent of positive-control rescue, neutral wells zero;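 active = Every replicate reaches about 75%, or at least half do and their mean reaches it too, limit read from the data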;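 also: 0% = cytokine-treated negative control wells and 100% = positive control rescue; higher means more ATP so stronger rescue from cytokine killing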
Mdm2-MdmX conf: confirmation of human Mdm2/MdmX interaction inhibitors | hit rate 55% among 10,000 | Mdm2-MdmX binding, luminescent assay | AID 489028 | shares compounds with Mdm2 MdmX PPI | inhibition, % at 8 µM; in the data active = inhibition above about 40%
FLuc counter: full-length luciferase inhibition in Mdm2/MdmX counter-screen; shares compounds with Mdm2 MdmX PPI; SaOS-2 full-length luciferase counterscreen, luminescence; inhibition, % at 8 µM; hit rate 77% among 6,200; AID 504607;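 active = mean inhibition at 8 µM reaching about 37%, which flags the compound as non-specific, limit read from the data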;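 also: p53-null SaOS-2 cells with luciferase driven by a doxycycline-inducible promoter; compound on cells about two nights before reading with doxycycline added after day one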
* = called active by the depositor; · = not tested or not shown. Shown are actives, neighbours in structure and some others; about 3.8% of the full set was active somewhere.

SMILES	697 NFkB inh	Jurkat NFkB inh	A1 inh	NTR1 ag	Mdm2 MdmX PPI	Beta apoptosis	Mdm2-MdmX conf	FLuc counter
C=CCc1cccc(/C=N/NC(=O)CCC(=O)Nc2ccc(F)cc2)c1O	-3.2	24.2	0.1	0.1	70.7*	92.9*	63.6*	17.4
COc1ccc(-c2ccc3c(c2)O/C(=C\c2ccsc2)C3=O)cn1	-40.0	-12.2	1.4	1.7	-60.5	-1.4	·	·
Nc1nc(N)nc(-c2ccccc2-c2nc(N)nc(N)n2)n1	1.1	-15.8	0.2	-0.5	-0.5	-6.6	·	·
C#Cc1cccc(NC(=O)c2ccc3c(c2)C(=O)N(Cc2cccnc2)C3=O)c1	-4.0	7.0	0.3	7.6	-18.3	-4.2	·	·
C/C(=N/NC(=O)c1ccccn1)c1ccncc1	-26.1	-44.1	-3.1	-1.6	-21.5	-0.2	·	·
CC[C@@]1(c2ccccc2C)C(=O)N(C(=O)OC)N1C(=O)OC	19.8	-7.5	-0.4	1.0	20.1	-3.5	·	·
O=C1CCCN1c1ccc(S(=O)(=O)Nc2ccc3c(c2)OCCO3)cc1	-68.3	36.9	-0.4	0.7	68.1*	19.6	68.9*	61.0*
CCOC(=O)N1CCN(c2ccnc3cc(Cl)ccc23)CC1	19.3	7.6	0.4	1.1	-6.3	1.2	·	·
Cc1ccc(OCC(=O)N/N=C\c2c(C)[nH]n(-c3ccccc3)c2=O)c([N+](=O)[O-])c1	-17.3	-8.6	0.6	0.2	52.4*	86.6*	27.1	·
CCCCN(c1ccccc1)c1ncnc(N)c1[N+](=O)[O-]	13.7	19.0	0.0	1.5	54.6*	-10.5	83.2*	51.7*
CC(=O)Nc1ccc(-c2ccc3nnc(C)n3n2)cc1	-7.0	0.0	0.1	0.9	2.7	-6.2	·	·
O=C1/C(=C/c2ccccc2F)SC(=S)N1CCC(=O)N1CCCCC1CCO (centres undefined)	6.4	1.7	-0.5	4.6	61.2*	·	24.8	·
CC(C)n1c(SCC(=O)NC2CC2)nnc1-c1ccco1	16.6	6.4	1.1	-0.1	-15.4	-1.3	·	·
c1ccc(C[n+]2cccc3c4ccccc4ccc32)cc1	0.5	26.3	1.2	-0.3	37.1	27.4	·	·
CCN(CC(=O)NCc1cccs1)C(=O)CCCOc1ccc(C(C)(C)C)cc1	-24.0	1.1	-0.7	-1.9	6.7	0.3	·	·
CCCCn1c(N)c(N(CCOC)C(=O)c2cc(S(=O)(=O)N3CCCCC3)ccc2Cl)c(=O)[nH]c1=O	6.8	-0.8	2.3	0.5	23.6	-2.9	·	·
CN(C)CC/C=C1\c2cc(Cl)ccc2Sc2cc(F)c(F)cc21	8.0	18.3	0.0	12.0	35.7	3.4	·	·
CC(/C=N\Nc1nnc2c(n1)[nH]c1c(C)cccc12)=C\c1ccco1	-17.4	-9.3	0.5	1.5	90.8*	16.4	40.4*	57.2*
CCOc1ccc(S(=O)(=O)N2CCOCC2)cc1NC(=O)CSCc1ccc(C)cc1	-47.1	48.5	-0.7	-0.9	51.9*	14.2	55.5*	53.8*
Cc1ccccc1CNC(=O)C(=O)NCC1OCCCN1S(=O)(=O)c1ccc(F)cc1C (centres undefined)	-0.4	12.2	1.0	1.0	17.6	-0.1	·	·
CC(=O)Oc1ccccc1N(C(C)=O)S(=O)(=O)c1ccc2ccccc2c1	10.6	-9.7	-1.0	0.9	14.2	·	·	·
CCCC[n+]1ccn(C2=C([O-])c3ccccc3C(=O)/C2=N\S(=O)(=O)c2ccccc2)c1	24.9	9.0	-1.2	0.5	41.1	45.5	·	·
COc1ccc(C2c3c(ncn(CCN4CCOCC4)c3=N)Oc3ccc4ccccc4c32)cc1 (centres undefined)	-20.4	-8.4	-1.0	6.9	70.6*	-1.1	55.1*	64.6*
c1ccc2c(c1)Cn1c-2nc2ccccc21	-106.6	-92.6	-13.1	0.2	-112.3	16.5	·	·
CCOC(=O)c1sc(NC(=O)CSc2nc3c(c(=O)n2-c2ccc(C)cc2)SCC3)c(C(=O)OCC)c1C	20.0	13.3	-0.5	0.0	64.5*	-2.4	-1.1	·
SMILES	697 NFkB inh	Jurkat NFkB inh	A1 inh	NTR1 ag	Mdm2 MdmX PPI	Beta apoptosis	Mdm2-MdmX conf	FLuc counter
Clc1ccc2[nH]cc(-c3nnnn3-c3ccccc3)c2c1	-11.5	30.3	-0.6	1.1	31.5	5.9	·	·
Oc1c(Cl)cc(Cl)cc1C=Nc1ccc(Br)cc1	-12.0	-10.7	-0.4	2.8	91.7*	-8.5	52.2*	60.4*
Cc1ccc(C(C)C)c(OCCNCCc2ccccc2)c1	-62.9	-5.1	0.1	9.1	51.5*	35.9	26.3	·
C/C(=N\Nc1ccccc1C)c1cccnc1	2.8	-4.3	-0.4	1.4	13.0	-6.5	·	·
CCN1CCN(CCNC(=O)c2ccc3c(c2)N(Cc2ccc(F)cc2)C(=O)/C(=C/c2ccccc2)S3)CC1	-19.6	-17.4	1.5	2.9	95.7*	15.5	74.2*	22.7
CCCOc1ccc(C2=CSC3=NCCN23)cc1[N+](=O)[O-]	0.7	-10.0	-0.3	-0.3	-19.4	-3.5	·	·
C#CCn1c(S(=O)(=O)Cc2ccccc2Cl)nc(-c2ccccc2)c1-c1ccccc1	-67.9	-15.5	0.2	2.4	73.3*	-4.5	47.0*	84.4*
N#CSC(c1ccccc1)c1nc2ccccc2[nH]c1=O (centres undefined)	-3.3	11.4	-1.1	2.0	6.9	7.0	·	·
O=C(Nc1ccc(Oc2ccc(NC(=O)Nc3ccc([N+](=O)[O-])cc3)cc2)cc1)Nc1ccc([N+](=O)[O-])cc1	10.6	31.5	-0.6	12.8	95.2*	109.7*	66.4*	76.0*
NC(N)=N/N=C/c1ccc2cccc(OCc3ccccc3)c2n1	-73.6	33.8	0.1	5.9	50.9*	30.1	60.0*	81.2*
COc1cc(/C=C(/C(=O)c2cccs2)c2nc3ccccc3[nH]2)cc(OC)c1O	-7.7	-12.2	-0.7	25.1	91.4*	22.8	90.5*	61.6*
COc1ccc(-c2sc3cc4c(cc3c2C#CC2(N)CCCCC2)OCO4)cc1	-29.6	2.4	1.1	16.1	78.9*	2.5	30.2	·
CC(C)Oc1ccc(C(CCNCc2ccc(O)cc2)c2ccccc2)cc1 (centres undefined)	-2.4	45.4	1.5	19.6	91.2*	63.1	69.7*	57.5*
O=C(CCC(=O)N1CCOc2ccc(Cl)cc21)NCCCN1CCC(Cc2ccccc2)CC1	1.7	12.2	-0.2	0.1	82.9*	13.9	49.9*	95.3*
CN(C)S(=O)(=O)c1ccc(NC(=O)CN2C(=O)NC(Cc3ccccc3)C2=O)cc1 (centres undefined)	19.3	-3.9	-1.2	4.7	1.6	-3.8	·	·
Oc1c(CN2CCN(c3ccccn3)CC2)cc(Cl)c2cccnc12	-58.2	34.3	-0.1	4.5	71.7*	108.8*	71.1*	28.0
CN(C)CCN(C)Cc1ccccc1Sc1cccc2ccccc12	-11.3	-1.7	0.0	4.1	64.2*	13.0	43.0*	69.1*
